Assay outcomes (PubChem BioAssay)
GLD-1 RNA inh = GLD-1-TGE RNA interaction inhibition (C. elegans) | Q17339 | purified GLD-1 + fluorescein TGE RNA, fluorescence polarization | inhibition, % at 5.96 µM | actives 0.44% (n = 320,000) | AID 2280;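 active = percent inhibition above a per-plate cutoff, the plate mean of test compounds plus 3 SD, cut at about 30% in these data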;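 also: 0% = DMSO wells with GLD-1 and probe and 100% = wells lacking GLD-1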
MEX-5 binding = C. elegans MEX-5 TCR-2 RNA binding activity | MEX-5/FITC-TCR2 RNA binding, fluorescence polarization; hits give low values | activity score (negative = inhibition of binding), % at 10 µM | actives 0.38% (n = 300,000) | AID 1832;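 active = inhibition past about -25% in most replicates, and total fluorescence under double the plate's negative control median, limit read from the data; inconclusive = replicates evenly split on the limit, or fluorescence at least double controls; inactive = too little inhibition in most replicates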;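 also: 0% = DMSO and -100% = 5 µM competing unlabeled TCR2 RNA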
IDE cell activ = IDE (human) activation, cell-based | P14735 | HEK cells, FAbeta-B cleavage, fluorescence polarization; 0% vehicle, 100% cell-free pure enzyme wells | activation, % at 5.96 µM | actives 0.073% (n = 340,000) | AID 493087;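 active = activation above the mean of all tested compounds plus 3 SD, set per screening campaign, cut at about 17% in these data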
Target sequence (P14735 whole entry, looked up): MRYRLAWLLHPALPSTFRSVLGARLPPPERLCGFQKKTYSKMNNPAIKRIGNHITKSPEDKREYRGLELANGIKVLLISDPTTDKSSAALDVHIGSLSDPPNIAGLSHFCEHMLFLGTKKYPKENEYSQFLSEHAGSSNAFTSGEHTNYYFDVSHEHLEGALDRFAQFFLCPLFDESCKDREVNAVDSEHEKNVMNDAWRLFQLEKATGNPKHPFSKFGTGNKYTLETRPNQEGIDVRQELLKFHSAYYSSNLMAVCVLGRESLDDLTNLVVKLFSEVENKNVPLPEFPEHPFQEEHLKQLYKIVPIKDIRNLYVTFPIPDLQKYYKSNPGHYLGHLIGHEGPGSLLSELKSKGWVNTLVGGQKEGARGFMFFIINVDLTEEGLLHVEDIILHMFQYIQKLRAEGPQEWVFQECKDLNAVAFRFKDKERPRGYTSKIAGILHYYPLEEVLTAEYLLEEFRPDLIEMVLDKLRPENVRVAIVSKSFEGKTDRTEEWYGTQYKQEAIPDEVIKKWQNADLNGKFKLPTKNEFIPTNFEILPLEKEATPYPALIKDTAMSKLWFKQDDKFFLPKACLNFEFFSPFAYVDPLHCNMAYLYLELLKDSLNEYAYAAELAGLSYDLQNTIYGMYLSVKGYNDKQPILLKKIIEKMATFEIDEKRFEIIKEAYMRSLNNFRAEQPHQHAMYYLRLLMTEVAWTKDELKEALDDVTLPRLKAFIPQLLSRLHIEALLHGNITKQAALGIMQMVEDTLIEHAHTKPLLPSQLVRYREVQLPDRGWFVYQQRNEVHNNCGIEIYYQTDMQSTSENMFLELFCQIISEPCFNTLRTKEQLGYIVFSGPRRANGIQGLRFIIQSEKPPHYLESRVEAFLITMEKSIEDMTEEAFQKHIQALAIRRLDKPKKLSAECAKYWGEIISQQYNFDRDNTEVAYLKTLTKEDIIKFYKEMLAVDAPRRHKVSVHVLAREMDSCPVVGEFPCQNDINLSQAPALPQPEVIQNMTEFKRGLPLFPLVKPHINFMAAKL
Bcl-xL primary = blocks human Bcl-xL binding to Bim BH3 peptide. Q07817. GST-Bcl-xL / FITC-Bim BH3 peptide fluorescence polarization. inhibition, % at 10.9 µM. actives 0.7% (n = 320,000);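 active = inhibition above the mean of all tested compounds plus 3 SD, cutoff set per campaign, cut at about 30% in these data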;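 also: 0% = DMSO wells and 100% = unlabeled Bim-BH3 peptide competitor; inhibitors lower millipolarization by displacing the labeled peptide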
IDE cell inh = inhibits human insulin-degrading enzyme in HEK cells | inhibition, % at 5.59 µM | actives 0.41% (n = 320,000) | FAbetaB cleavage, fluorescence polarization;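 active = percent inhibition above the average of all tested compounds plus 3 SD, set per screening campaign, cut at about 16% in these data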;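 also: IDE supplied by intact live HEK cells; FP after avidin binding of uncleaved biotin substrate so inhibition keeps polarization high; 0% = DMSO wells and 100% = 60 µM reference IDE inhibitor Ii1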
MCL1 BIM primary = inhibitors of human MCL1 binding to BIM-BH3 peptide. Q07820. GST-MCL1 / FITC-Bim-BH3 fluorescence polarization. inhibition, % at 10.9 µM. actives 0.68% (n = 320,000);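 active = inhibition above the mean inhibition of all tested compounds plus 3 SD, set per campaign, cut at about 40% in these data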;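 also: 0% = DMSO wells and 100% = unlabeled Bim-BH3 peptide control; higher means more loss of mP so more displacement of Bim peptide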
IDE cell inh cf = confirmation of human insulin-degrading enzyme inhibitors in cells. shares compounds with IDE cell inh. HEK cells, FAbetaB cleavage, fluorescence polarization. inhibition, % at 5.59 µM. actives 51% (n = 1,200). AID 435028;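 active = mean inhibition across triplicate wells above the cutoff set by the earlier primary insulin-degrading enzyme screen, cut at about 16% in these data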;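 also: 0% = DMSO wells and 100% = 60 µM reference IDE inhibitor Ii1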
HEK293 tox = HEK cell cytotoxicity, counter-screen for IDE inhibitors; shares compounds with IDE cell inh; HEK293 cytotoxicity, ATP luminescence; inhibition, % at 5.59 µM; actives 28% (n = 1,200); AID 449730; in the data active = inhibition above about 22%;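 also: 0% = vehicle wells and 100% = reference cytotoxic drug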
Active calls of the source: *. Shown are actives, neighbours in structure and some others; about 1.5% of the full set was active somewhere.

Results for COc1ccccc1N/C(N)=N/c1nc(C(F)(F)F)cc(=O)[nH]1 ?
GLD-1 RNA inh: -4.0; MEX-5 binding: -0.7; IDE cell activ: -9.1; Bcl-xL primary: 5.1; IDE cell inh: 18.4*; MCL1 BIM primary: -0.9; IDE cell inh cf: 7.3; HEK293 tox: 11.8

Results for Cc1cc(C)cc(C(=O)Nc2ccc(NC(=O)c3cccs3)cc2)c1 ?
GLD-1 RNA inh: 4.3; MEX-5 binding: 0.6; IDE cell activ: -25.2; Bcl-xL primary: -1.9; IDE cell inh: 18.8*; MCL1 BIM primary: 2.8; IDE cell inh cf: 10.9; HEK293 tox: 15.3

What do the screens show for `CCN1C(=NCCCOC(C)C)N[C@@H](CCc2ccccc2)[C@H](C(=O)NCCCOC(C)C)[C@H]1C`?
GLD-1 RNA inh: 23.7; IDE cell activ: 10.1; IDE cell inh: 4.5

How did CCN1CCC(NC(=O)Nc2cc(Cl)ccc2OC)CC1 do in these assays?
GLD-1 RNA inh: -1.4; MEX-5 binding: -0.2; IDE cell activ: 7.5; Bcl-xL primary: 9.8; IDE cell inh: 2.3; MCL1 BIM primary: 9.6

How did CC1(C)CC(=O)C2=C(C1)OC(N)=C(C#N)C2c1ccccc1 (stereo not given) do in these assays?
GLD-1 RNA inh: 2.7; MEX-5 binding: -3.3; IDE cell activ: 1.9; Bcl-xL primary: 3.3; IDE cell inh: -0.3; MCL1 BIM primary: 3.0

Results for CCCn1c(Nc2nc3ccccc3n2C)nc2ccccc21 ?
GLD-1 RNA inh: 6.8; MEX-5 binding: 3.2; IDE cell activ: -29.3; Bcl-xL primary: 3.4; IDE cell inh: 32.5*; MCL1 BIM primary: 2.5; IDE cell inh cf: 24.4*; HEK293 tox: 7.9

Results for CCCCC1=CC2=CC(=O)C(C)(OC(=O)CC)C(=O)C2=CN1C(CO)CO (stereo not given) ?
GLD-1 RNA inh: 17.4; MEX-5 binding: 2.3; IDE cell activ: -0.9; Bcl-xL primary: 12.6; IDE cell inh: 2.4; MCL1 BIM primary: 16.2

Results for CN(C)c1ccc(NC(=O)CSc2nnc(-c3ccco3)c(-c3ccco3)n2)cc1 ?
GLD-1 RNA inh: 5.5; MEX-5 binding: -4.6; IDE cell activ: -0.8; Bcl-xL primary: 25.2; IDE cell inh: 1.3; MCL1 BIM primary: 31.7

How did CN1C2CCC1/C(=C/c1cccn1C)C(=O)/C2=C\c1cccn1C do in these assays?
GLD-1 RNA inh: -110.6; MEX-5 binding: inconclusive; IDE cell activ: -43.4; Bcl-xL primary: -30.9; IDE cell inh: 43.9*; MCL1 BIM primary: -117.7; IDE cell inh cf: 71.6*; HEK293 tox: 18.8

How did COc1cc(/C=C(\C#N)C(=O)c2c[nH]c3ccccc23)cc(OC)c1O do in these assays?
GLD-1 RNA inh: -51.1; MEX-5 binding: 35.4; IDE cell activ: -107.7; Bcl-xL primary: -30.5; IDE cell inh: 38.3*; MCL1 BIM primary: -51.4; IDE cell inh cf: 159.2*; HEK293 tox: 3.0

What do the screens show for `CCN1C(=O)/C(=C/C=C2\N(CC)c3cc(S(=O)(=O)N(C)C)ccc3N2c2ccccc2)SC1=S`?
GLD-1 RNA inh: -77.0; MEX-5 binding: 1.6; IDE cell activ: -36.5; Bcl-xL primary: -59.3; IDE cell inh: 18.1*; MCL1 BIM primary: -124.4; IDE cell inh cf: 73.9*; HEK293 tox: 32.1*

What do the screens show for `CCOc1ccccc1NC(=O)CSc1nnc2ccc(-c3ccncc3)nn12`?
GLD-1 RNA inh: 6.0; MEX-5 binding: 0.5; IDE cell activ: -16.3; Bcl-xL primary: -0.3; IDE cell inh: 22.3*; MCL1 BIM primary: -0.9; IDE cell inh cf: 9.0; HEK293 tox: 9.1

What do the screens show for `CC(C)n1cc(C(=O)c2ccccc2O)cc(C#N)c1=O`?
GLD-1 RNA inh: -0.1; MEX-5 binding: 0.0; IDE cell activ: 5.0; Bcl-xL primary: 4.5; IDE cell inh: 3.3; MCL1 BIM primary: 0.5

What do the screens show for `CCN1CCN(Cc2c(O)ccc3c2O/C(=C\C=C\c2ccccc2OC)C3=O)CC1`?
GLD-1 RNA inh: -22.0; MEX-5 binding: inconclusive; IDE cell activ: -36.1; Bcl-xL primary: 39.5*; IDE cell inh: 31.7*; MCL1 BIM primary: 1.9; IDE cell inh cf: 55.3*; HEK293 tox: 8.2

Results for CC1(OC(=O)C2CCCC2)C(=O)C=C2C=C(c3ccsc3)OC=C2C1=O (stereo not given) ?
GLD-1 RNA inh: 14.1; MEX-5 binding: -5.3; IDE cell activ: 5.0; Bcl-xL primary: 14.6; IDE cell inh: 5.8; MCL1 BIM primary: 23.6

What do the screens show for `C=CCn1cc(/C=C/c2cc[n+](C)cc2)c2ccccc21`?
GLD-1 RNA inh: 56.6*; MEX-5 binding: inconclusive; IDE cell activ: -17.5; Bcl-xL primary: 46.3*; IDE cell inh: 21.8*; MCL1 BIM primary: 22.6; IDE cell inh cf: 66.7*; HEK293 tox: 84.7*

How did CCOC(=O)CN1C(=O)S/C(=C/c2ccc(N3CCCCC3)o2)C1=O do in these assays?
GLD-1 RNA inh: -155.7; MEX-5 binding: inconclusive; IDE cell activ: -37.8; Bcl-xL primary: -125.1; IDE cell inh: 19.1*; MCL1 BIM primary: -197.0; IDE cell inh cf: 69.5*; HEK293 tox: 7.4

What do the screens show for `CC(c1nccs1)N(C)C(=O)CCc1nnc(-c2ccc(-c3ccccc3)cc2)o1` (stereo not given)?
GLD-1 RNA inh: 2.7; MEX-5 binding: -1.4; IDE cell activ: -16.4; Bcl-xL primary: -0.2; IDE cell inh: 24.8*; MCL1 BIM primary: -5.7; IDE cell inh cf: 3.6; HEK293 tox: 17.0

Results for CCn1c(SCC(=O)N2CCN(C)CC2)nc2c1c(=O)n(C)c(=O)n2C ?
GLD-1 RNA inh: -4.4; MEX-5 binding: 0.4; IDE cell activ: -5.2; Bcl-xL primary: -3.1; IDE cell inh: -1.2; MCL1 BIM primary: -5.7

Results for COc1ccc(Cl)cc1N/C(N)=N/c1nc(C)cc(=O)[nH]1 ?
GLD-1 RNA inh: 5.4; MEX-5 binding: -1.3; IDE cell activ: -1.1; Bcl-xL primary: -1.1; IDE cell inh: 6.3; MCL1 BIM primary: 4.5

How did CC1CCCC(C)N1C(=O)CNCc1ccc2c(c1)OCO2 (stereo not given) do in these assays?
GLD-1 RNA inh: -5.8; MEX-5 binding: 0.2; IDE cell activ: 0.4; Bcl-xL primary: 3.0; IDE cell inh: -3.2; MCL1 BIM primary: -11.3

Results for CN(CC(=O)Nc1cccc(F)c1)C(=O)c1ccccc1-n1cnnn1 ?
IDE cell activ: 5.3

Results for Cc1ccc(C(=O)NCCNC(=O)COc2ccc(Cl)cc2)cn1 ?
GLD-1 RNA inh: 6.5; MEX-5 binding: -0.8; IDE cell activ: 3.0; Bcl-xL primary: 0.2; IDE cell inh: -5.9; MCL1 BIM primary: 1.9
